Data published in PubChem BioAssay AID626 (Vanderbilt High Throughput Screening Facility, 2007).
The whole screen tested about 64,000 compounds, of which about 1,900 (3%) were called active. This excerpt belongs to a sample that is enriched for actives. Unmarked numbers belong to inactive results.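 The calls were made as follows: active = fluorescence rise, raw or as B-score row- and column-corrected plate score, outside the 99.7% band of its plate's samples, either direction; inactive = the rest.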

System: Muscarinic acetylcholine receptor M1
Test: M1 muscarinic receptor agonists, primary screen, CHO-M1 cells, Fluo-4 calcium, agonist mode (AID 626)
Details: Fluo-4 calcium fluorescence, at 10 µM, active compounds read high

Compound	B-score
Cn1c(C(=O)N2CCC(C(=O)N3CCC4(CC3)OCCO4)CC2)cc2sccc21	-0.378
O=C(c1cc2nc(-c3ccccc3)cc(-c3ccccc3)n2n1)N1CCC2(CC1)OCCO2	6.7 (active)
O=C(c1cc(-c2ccncc2)nc2ccccc12)N1CCC2(CC1)OCCO2	0.114
Cc1ccc(P(=S)(c2ccc(C)o2)N2CCOCC2)o1	0.695
Cc1cccc(-n2c(C)nc3cc(C(=O)N4CCC5(CC4)OCCO5)ccc32)c1	-0.0322
